ChEMBL document CHEMBL4513141, “CO-ADD screening of NIH (USA) - Clinical Collection” (2021)
Results with a measured potency or affinity are listed apart.

Legend:
[1] = tested on: Staphylococcus aureus; conditions: Concentration 20 uM; ASSAY_TEST Inhibition of Bacterial Growth; detection method Absorption (OD600); MEDIA CAMHB; plate type 384well; NBS; CORNING #3640; time 18 hr
[2] = tested on: Escherichia coli; conditions: Concentration 20 uM; ASSAY_TEST Inhibition of Bacterial Growth; detection method Absorption (OD600); MEDIA CAMHB; plate type 384well; NBS; CORNING #3640; time 18 hr

SMILES	Inhibition [1]	Inhibition [2]
COc1cc(C)c(/C=C/C(C)=C/C=C/C(C)=C/C(=O)O)c(C)c1C [ACITRETIN]	-32.23%	4.27%
CC(C)NCC(O)COc1ccc(CC(N)=O)cc1 (stereo not given) [ATENOLOL]	9.69%	2.4%
NS(=O)(=O)Cc1noc2ccccc12 [ZONISAMIDE]	1.04%	0.42%
CCOC(=O)C1=C(C)NC(C)=C(C(=O)OC)C1c1cccc(Cl)c1Cl (stereo not given) [FELODIPINE]	13.21%	4.41%
CC(=O)OCC(=O)C12OC3(CCCC3)OC1CC1C3CCC4=CC(=O)C=CC4(C)C3(F)C(O)CC12C (stereo not given)	19.97%	7.38%
CCN(CC)CCNC(=O)c1ccc(N)cc1.Cl [PROCAINAMIDE HYDROCHLORIDE]	-10.39%	-0.2%
CCOC(=O)c1ccc(OC(=O)CCCCCN=C(N)N)cc1.CS(=O)(=O)O	11.22%	-0.78%
Cc1onc(-c2ccccc2)c1-c1ccc(S(N)(=O)=O)cc1 [VALDECOXIB]	10.74%	4.49%
NNC(=O)c1ccncc1 [ISONIAZID]	8.75%	0.87%
OCCN1C[C@H](O)[C@@H](O)[C@H](O)[C@H]1CO [MIGLITOL]	16.69%	5.82%
COC1=CC(=O)C[C@@H](C)[C@]12Oc1c(Cl)c(OC)cc(OC)c1C2=O [GRISEOFULVIN]	7.83%	2.08%
CN(C)CCN(Cc1ccccc1)c1ccccn1.Cl [TRIPELENNAMINE HYDROCHLORIDE]	-12.77%	7.66%
CN1CCC(=C2c3ccccc3C=Cc3ccccc32)CC1.Cl [CYPROHEPTADINE HYDROCHLORIDE]	5.98%	6.77%
NC(N)=Nc1nc(CSCC/C(N)=N/S(N)(=O)=O)cs1 [FAMOTIDINE]	6.96%	3.55%
Cl.OC(CCN1CCCC1)(c1ccccc1)C1CCCCC1 (stereo not given) [PROCYCLIDINE HYDROCHLORIDE]	17.75%	-5.9%
COCCCC/C(=N\OCCN)c1ccc(C(F)(F)F)cc1.O=C(O)/C=C\C(=O)O [FLUVOXAMINE MALEATE]	7.49%	3.58%
Nc1ccc(S(=O)(=O)c2ccc(N)cc2)cc1 [DAPSONE]	-0.58%	0.96%
CC[C@H]1OC(=O)[C@H](C)C(=O)[C@H](C)[C@@H](O[C@@H]2O[C@H](C)C[C@H](N(C)C)[C@H]2O)[C@](C)(OC)C[C@@H](C)C(=O)[C@H](C)[C@@H]2N(CCCCn3cnc(-c4cccnc4)c3)C(=O)O[C@@]21C	4.38%	4.81%

SMILES	Inhibition [1]	Inhibition [2]
CC(C)OC(=O)CCC/C=C\C[C@@H]1[C@@H](CC[C@@H](O)CCc2ccccc2)[C@H](O)C[C@@H]1O [LATANOPROST]	13.97%	1.96%
CC(=O)O[C@@]12CO[C@@H]1C[C@H](O)[C@@]1(C)C(=O)[C@H](O)C3=C(C)[C@@H](OC(=O)[C@H](O)[C@@H](NC(=O)OC(C)(C)C)c4ccccc4)C[C@](O)([C@@H](OC(=O)c4ccccc4)[C@H]21)C3(C)C	10.2%	3.46%
CN(C/C=C/C#CC(C)(C)C)Cc1cccc2ccccc12.Cl [TERBINAFINE HYDROCHLORIDE]	10.26%	3%
Cc1nccn1CC1CCc2c(c3ccccc3n2C)C1=O (stereo not given) [ONDANSETRON]	4.05%	7.33%
COc1ccccc1N1CCN(CCCNc2cc(=O)n(C)c(=O)n2C)CC1.Cl [URAPIDIL HYDROCHLORIDE]	12.2%	0.81%
CC[C@@]1(O)C(=O)OCc2c1cc1n(c2=O)Cc2cc3c(CN(C)C)c(O)ccc3nc2-1.Cl [TOPOTECAN HYDROCHLORIDE]	12.09%	3.87%
CN(CCO)CC(O)Cn1cnc2c1c(=O)n(C)c(=O)n2C.O=C(O)c1cccnc1 (stereo not given) [XANTHINOL NIACINATE]	15.77%	-0.5%
CCN(Cc1ccncc1)C(=O)C(CO)c1ccccc1 (stereo not given) [TROPICAMIDE]	7.97%	5.49%
Cl.NC12CC3CC(CC(C3)C1)C2 [AMANTADINE HYDROCHLORIDE]	17.85%	-0.07%
CC(=O)CCCCn1cnc2c1c(=O)n(C)c(=O)n2C [LOMIFYLLINE]	12.49%	5.02%
CN1CCC(=C2c3ccccc3CC(=O)c3sccc32)CC1.O=C(O)/C=C/C(=O)O [KETOTIFEN FUMARATE]	6.88%	3.55%
CN(C)CC[C@@H](c1ccc(Cl)cc1)c1ccccn1.O=C(O)/C=C\C(=O)O [DEXCHLORPHENIRAMINE MALEATE]	5.99%	6.96%
Cc1cccc(CN2CCN(C(c3ccccc3)c3ccc(Cl)cc3)CC2)c1.Cl.Cl (stereo not given)	9.26%	2.8%
Cc1ccccc1C(OCCN(C)C)c1ccccc1.Cl (stereo not given) [ORPHENADRINE HYDROCHLORIDE]	13.17%	-1.64%
CNCC[C@H](Oc1cccc2ccccc12)c1cccs1.Cl [DULOXETINE HYDROCHLORIDE]	-17.99%	4.45%
CCOC(=O)[C@H](CCc1ccccc1)N[C@H]1CCc2ccccc2N(CC(=O)O)C1=O.Cl [BENAZEPRIL HYDROCHLORIDE]	9.63%	0.93%
Cc1ncc([N+](=O)[O-])n1CC(C)O (stereo not given) [SECNIDAZOLE]	11.92%	5.99%
